Compound activity from PubChem.
Only some compounds are listed: those with a hit (about 3.8% of all), similar ones and a draw of the others.
ADAM17 inh = inhibitors of human ADAM17; P78536; recombinant ADAM17, EDANS/DABCYL FRET peptide cleavage; inhibition, % at 6.95 µM; hit rate 0.83% among 370,000; AID 720648;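 active means inhibition above the mean of compounds lying between control limits plus 3 SD, set per campaign, cut at about 8.5% in these data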;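 further: 0% = DMSO-only wells as the low control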
FGF22 binding = binders of recombinant human FGF22 by thermal shift | hit rate 1.5% among 340,000 | SYPRO orange fluorescence; percent of sucrose octasulfate shift, DMSO zero | Q9HCT0 | activity (Tm shift, normalised), % at 9.99 µM | AID 651658;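 active means mean Tm shift, scaled 0 neutral to 100 positive control, at about 1.3% or above, every replicate too, limit read from the data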
Target sequence (Q9HCT0 whole entry, looked up): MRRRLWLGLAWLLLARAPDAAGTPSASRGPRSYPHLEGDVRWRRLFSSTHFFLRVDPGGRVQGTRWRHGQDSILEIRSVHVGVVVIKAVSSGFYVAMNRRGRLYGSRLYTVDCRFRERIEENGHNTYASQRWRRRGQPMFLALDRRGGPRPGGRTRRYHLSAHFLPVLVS
ADAM10 inh = inhibits human ADAM10; AID 720582; recombinant ADAM10, EDANS/DABCYL FRET peptide cleavage, 3 h; inhibition, % at 7 µM; hit rate 0.62% among 370,000;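 active means inhibition above a per-campaign cutoff equal to the mean of compounds falling between control-based bounds plus 3 SD, cut at about 20% in these data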;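 further: 0% = DMSO wells while the 100% control is not disclosed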
rRNA inh HTS = selective bacterial rRNA inhibition in E. coli | E. coli WT GFP vs humanized-ribosome RFP mutants, fluorescence, 24 h; stronger effect = lower value; DMSO median 0, no signal -100 | GFP signal change (wild-type ribosome), % (concentration not given with the values) | hit rate 1.6% among 350,000 | AID 720706;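 active means significant combined selectivity score with lowered wild-type GFP, culture density cut under 30%, mutant RFP and density less affected; inactive means any of these conditions unmet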
KLK7 zymogen act = proKLK7 (human) activation, primary screen; hit rate 0.9% among 370,000; AID 652039; P49862; activation, % at 7 µM; purified proKLK7, EDANS-DABCYL substrate fluorescence; 100% is mature enzyme control, 0% vehicle;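 active means activation above the mean of all tested compounds plus 3 SD, computed per campaign excluding outliers beyond control limits, cut at about 13% in these data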
Target sequence (P49862 whole entry, looked up): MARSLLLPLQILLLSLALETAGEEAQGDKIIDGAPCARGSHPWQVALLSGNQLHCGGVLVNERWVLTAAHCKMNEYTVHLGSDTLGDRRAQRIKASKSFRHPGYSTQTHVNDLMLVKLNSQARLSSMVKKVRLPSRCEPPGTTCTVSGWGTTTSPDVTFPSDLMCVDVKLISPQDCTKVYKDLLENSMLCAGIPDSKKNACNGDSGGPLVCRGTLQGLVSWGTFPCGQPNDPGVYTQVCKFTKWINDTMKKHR
The depositor's hits bear a star; i = inactive; . = no result shown.

SMILES | ADAM17 inh | FGF22 binding | ADAM10 inh | rRNA inh HTS | KLK7 zymogen act
CCOc1ccccc1N1CCN(S(=O)(=O)c2cccs2)CC1 | 0 | 0 | -1 | -24* | 1
COc1ccc(Nc2ccc3c(c2)=NC2(CCCCC2)[N+]=3[O-])cc1 | 9.7* | . | 6 | . | 0
COc1ccc(-c2cnc3c(c2)C(=O)N([C@H](C)CO)C[C@H](C)[C@H](CN(C)S(=O)(=O)c2cccc(OC)c2)O3)cc1 | . | . | . | 1 | .
CC(=O)N(C)C[C@H]1Oc2ccc(NS(C)(=O)=O)cc2CC(=O)N(C)C[C@@H]1C | . | . | . | 1 | .
COc1cc2c(c(OC)c1OC)C(=O)C(=Cc1ccccc1)O2 | -1 | 0 | 2 | -29* | 0
O=C(COC(=O)C1CC1)NCCc1ccccc1 | 1 | 0 | -14 | . | 0
C=CCOC(=O)C1=C[C@H](C2CCCCC2)C[C@H](OCc2ccc(CO)cc2)O1 | -3 | 0 | 6 | 5 | 0
COC(=O)C1C2OC(C(Br)C2Br)C1C(=O)OC (centres undefined) | 1 | 44* | 2 | 11 | 1
COC(=O)Nc1ccc(SCC(=O)c2ccccc2)cc1 | 1 | 0 | 4 | -25* | 0
O=C(CN1C(=O)C2C3C=CC(C4CC34)C2C1=O)Nc1cnc2ccccc2c1 (centres undefined) | -1 | 44* | 8 | -12 | 0
C[C@H]1CN([C@@H](C)CO)C(=O)c2c(c3ccccc3n2C)-c2ccccc2CO[C@@H]1CN(C)C(=O)C1CC1 | . | 0 | . | -1 | .
O=S(=O)(NC1CCCC1)c1ccc(S(=O)(=O)N(Cc2cccs2)CC2CCCO2)cc1 (centres undefined) | 0 | 0 | -1 | -30* | 0
O=C(c1cccnc1Cl)N1CCOCC1 | 6 | 44* | 8 | 12 | 0
C[C@@H]1CN([C@@H](C)CO)C(=O)c2cc(C#CC3CC3)cnc2O[C@H]1CN(C)C(=O)C1CCCCC1 | . | . | . | 0 | .
C[C@H]1CN([C@@H](C)CO)C(=O)c2cc(-c3ccccc3F)cnc2O[C@@H]1CN(C)C(=O)C1CC1 | . | 0 | . | 4 | .
COc1ccc2cc(C(N)=O)c(=Nc3ccccc3)oc2c1 | -244 | 0 | i | 8 | -1
CNC(=O)C[C@H]1CC[C@H]2[C@H](COc3ccc(NC(=O)c4ccc(C(F)(F)F)cc4)cc3C(=O)N2C)O1 | . | 0 | . | . | .
O=C(c1ccco1)N1CCN(C(=S)Nc2ccc(Br)cc2Cl)CC1 | -2 | 0 | -5 | -44* | 0
C[C@@H]1CCCCO[C@H](CN(C)S(=O)(=O)c2ccccc2)[C@H](C)CN([C@H](C)CO)C(=O)c2cc(NC(=O)Nc3ccccc3)ccc2O1 | . | 0 | . | . | .
CC(=O)Nc1ccc2c(c1)C(=Nc1ccc(C)cc1)c1ccccc1-2 | 3 | 0 | -8 | -22* | -1
O=C(c1cc(-c2ccccc2)nc2ccccc12)N1N=C(C(F)F)CC1(O)C(F)F (centres undefined) | 0 | 0 | -9 | -54 | 0
O=[N+]([O-])c1ccc(C[n+]2cc(-c3ccc(Cl)c(Cl)c3)n3c2CCCCC3)cc1 | -3 | 0 | -4 | -49* | 0
O=C(COC(=O)/C=C/c1ccccc1[N+](=O)[O-])Nc1ccc(S(=O)(=O)N2CCOCC2)cc1 | 0 | 43* | 5 | -8 | 0
O=C(NC1CCCCC1)N1CC(=O)N2[C@@H](CO)[C@@H](c3ccc(-c4cccnc4)cc3)[C@@H]2C1 | . | . | . | 0 | .
Cc1ccc2c(c1)/C(=C/c1ccccc1C)C(=O)N2 | 2 | 0 | 0 | -52 | 0
SMILES | ADAM17 inh | FGF22 binding | ADAM10 inh | rRNA inh HTS | KLK7 zymogen act
COc1ccc(-c2cnc3c(c2)C(=O)N([C@H](C)CO)C[C@@H](C)[C@H](CN(C)C)O3)cc1 | . | 0 | . | 3 | .
Cc1cccc(C(=O)NCC(=O)N2CCN(c3ccc(Cl)cc3)CC2)c1 | -8 | 0 | -11 | 3 | 0
C[C@H]1CC=CC[C@@H](c2ccccc2)NC(=O)[C@H](Cc2ccccc2)N(C)C(=O)c2ccccc2O1 (mixture of isomers) | . | . | . | -7 | .
O=C(COc1cccc(F)c1)Nc1nc(-c2ccccn2)cs1 | 2 | 44* | 10 | -34 | -1
Cc1cccc2sc(NC(=O)CN3C(=O)C4CC=CCC4C3=O)nc12 (centres undefined) | 0 | 44* | 2 | 5 | 0
CC1CC(Nc2ccccc2)c2ccccc2N1C(=O)c1ccncc1 (centres undefined) | -2 | 0 | 4 | 1 | 1
COc1ccc2c3c(n(C)c2c1)[C@@H](CO)N(C(=O)Nc1ccccc1F)CC31CN(C)C1 | . | . | . | 0 | .
C/C(CC1CC(COCC(C)C)OC1=O)=N\Nc1nc(-c2ccccc2)cs1 (centres undefined) | -5 | . | -2 | . | -1
Cc1ccc(NC(=O)Nc2ccc(F)cc2)cc1Cl | -2 | 43* | 3 | -33 | 0
Cc1ccc(C(=O)c2cc3ccccc3o2)cc1[N+](=O)[O-] | 0 | 43* | -1 | 22 | 0
COc1ccc(S(=O)(=O)N(C)C[C@@H]2Oc3ccc(NC(=O)NC(C)C)cc3C(=O)N([C@H](C)CO)C[C@@H]2C)cc1 | . | . | . | 1 | .
COc1ccccc1CN1C[C@@H]2C[C@@H](c3ccc(Cl)cc3)N3CCC[C@@]23C1=O | 0 | 43* | -1 | -22 | 0
Cc1ccc2c(c1)C(c1ccc(F)cc1)N(C(=O)c1ccccc1Br)CC(=O)N2 (centres undefined) | -1 | 0 | 0 | -26* | 1
CCN(CC(=O)Nc1ccccc1OC)CC(=O)Nc1ccccc1-c1ccccc1 | 3 | 0 | 4 | -32* | 0
COc1ccc(C(=O)NNS(=O)(=O)c2ccc(OC)cc2)cc1 | 2 | 0 | 4 | 1 | -1
COc1ccccc1C(=O)C1CCCN(C(=O)CCC(=O)c2ccccc2)C1 (centres undefined) | -2 | 0 | -1 | -28* | 0
Clc1cccc(Cc2c(-c3ccco3)nc3ccc(Cl)cn23)c1 | -9 | 1.7* | -24 | -4 | -1
C[C@H](O)C#Cc1ccc2c(c1)O[C@H](CN(C)CC1CC1)[C@H](C)CN([C@@H](C)CO)S2(=O)=O | . | . | . | 1 | .
Cc1c(NC(=S)N/N=C/c2cc([N+](=O)[O-])ccc2O)c(=O)n(-c2ccccc2)n1C | 2 | 0 | 2 | -22* | 0
Cc1ccc(-c2cc(C(=O)Nc3ccccc3C(N)=O)c3ccccc3n2)o1 | -13 | 0 | -31 | 4 | 0
CO[C@@H]1CN(C)C(=O)c2ccc(NC(=O)C3CCCCC3)cc2OC[C@@H](C)N(Cc2nccs2)C[C@H]1C | . | 0 | . | -7 | .
CO[C@@H]1CN(C)C(=O)c2cc(NC(=O)C3CC3)ccc2OC[C@H](C)N(Cc2nccs2)C[C@H]1C | . | 0 | . | -3 | .
N#C/C(=C\C=C\c1ccccc1)C(=O)Nc1ccccc1 | -3 | 44* | 2 | 2 | -1
